Experimental findings from PubChem BioAssay AID463173 (ICCB-Longwood Screening Facility, Harvard Medical School, 2010) are described below.

In all, about 52,000 compounds went through this assay and about 4,300 (8.3%) were called active. Rule as the data show it: active = survival mostly below about 52% (no sharp cut-off); inactive = mostly above about 56%. The sample as a whole holds a higher share of actives than the screen did.

This experiment deals with DeltatarO mutant. The experiment in a line: S. aureus survival, RN4220 and DeltatarO strains – OD600, teichoic acid synthesis inhibitors, primary screen (AID 463173). The settings on record: S. aureus RN4220 wild type/DeltatarO growth, OD600, 18 h, hits give low values, screened at 18.75 µg/mL (by protocol).
As for `CC(=O)OC1=CN(Cc2ccccc2)S(=O)(=O)c2ccccc21`, the survival was 71% (inactive).
Take `O=C1CCSC2(C(=O)N(Cc3ccc(F)cc3)c3ccccc32)N1c1ccccc1` (stereo not drawn): the survival was 78% (inactive).
As for `O=C(c1cc2ccccc2oc1=O)N(Cc1ccc2c(c1)OCO2)CC1CCCO1` (stereo not drawn), the survival was 42% (active).
Take `CC(=O)N1CCCc2cc(S(=O)(=O)N3CCCC(C(=O)Nc4cc(Cl)ccc4C)C3)ccc21` (stereo not drawn): the survival was 124% (inactive).
`CCS(=O)(=O)c1nc(S(=O)(=O)c2ccc(C)cc2)c(NCc2ccccc2Cl)s1`: the survival was 81% (inactive).
On to `Cc1ccc(Cn2c(C(C)NC(=O)c3ccccc3)nc3ccccc32)cc1` (stereo not drawn), for which the survival is 90% (inactive).
Then `CCn1cc(C(=O)N2CCN(c3ccc(OC)cc3)CC2)c(=O)c2cc(S(=O)(=O)N(C)C3CCCCC3)ccc21`, with 122% (inactive).
For `CCOc1ccc(NS(=O)(=O)c2ccc(NC(=O)N3CCCC3)cc2)cc1`, the survival was 101% (inactive).
With `Cc1cc(C)cc(NS(=O)(=O)c2ccc3c(c2)NC(=O)C(C)S3)c1` (stereo not drawn), the survival was 11% (active).
As for `CCOc1ccc(C2CC(=O)Nc3cc4c(cc32)OCO4)cc1OC` (stereo not drawn), the survival was 120% (inactive).
Take `Cc1cc(C)c2c(-n3cccc3)c(C(=O)NCCCN3CCCCC3C)sc2n1` (stereo not drawn): the survival was 93% (inactive).
Take `Cc1ccc2c(=O)cc(C(=O)Nc3ccc(S(=O)(=O)N4CCCCC4)cc3)oc2c1C`: the survival is 90% (inactive).
As for `CCc1cccc(NC(=O)C2CCCN(c3ncccn3)C2)c1` (stereo not drawn), the survival is 80% (inactive).
Regarding `COC(=O)c1c(NC(=O)c2nc(SC)ncc2Cl)sc2c1CCCC2`, the survival is 85% (inactive).
As for `Cc1cccc(NC(=O)c2cc3c([nH]c2=O)CC(c2ccccc2)CC3=O)c1` (stereo not drawn), the survival was 20% (active).
On to `Clc1ccc(CSc2nc3ncccc3[nH]2)cc1`, for which the survival is 71% (inactive).
Regarding `CCc1ccccc1Nc1sc(C(=O)c2ccccc2)c(N)c1S(=O)(=O)c1ccccc1`, the survival was 119% (inactive).
Consider `Cc1ccc(-c2c(CN3CCN(c4cc(Cl)ccc4C)CC3)csc2C)cc1`, for which the survival was 51% (inactive).
Turning to `Cc1cccc(NC(=O)C2CCC(CNS(=O)(=O)c3ccc(Br)s3)CC2)c1` (stereo not drawn), the survival is 52% (active).
For `CCOc1ccc(-n2c(=O)c3c(C)c(C)sc3n(CC(=O)N(CC)Cc3ccccc3)c2=O)cc1`, the survival was 45% (active).
`CCn1c(=O)cc(SCC(=O)NCCc2ccc(Cl)cc2)c2ccccc21`: the survival is 76% (inactive).
Consider `Brc1cccc(-c2nnn3c2nc(N2CCCCC2)c2ccccc23)c1`, for which the survival was 62% (inactive).
As to `CC(C)c1nc2ccccn2c1NC1CCCCC1`, the survival is 102% (inactive).
On to `OC(CNCc1ccccn1)COc1ccc(OCC(O)CNCc2ccccn2)cc1` (stereo not drawn), for which the survival was 96% (inactive).
With `COc1ccc(CNC(=O)c2cc3cc(OC)ccc3oc2=O)cc1`, the survival was 51% (inactive).
Then `CCOc1ccccc1CNC(=O)c1[nH]c2ccccc2c1Sc1ccccc1`, with 72% (inactive).
With `COc1ccc(CN(C(=O)Cc2coc3ccc(C)cc23)C2CCS(=O)(=O)C2)cc1` (stereo not drawn) the figure was 67% (inactive); with `COc1ccc(CCn2c3c(c(=O)[nH]c2=O)C(NC(=O)c2ccccc2OC)(C(F)(F)F)C(=O)N3)cc1OC` (stereo not drawn), 81% (inactive).
Regarding `O=C(CCC1N=C2c3ccccc3N=C(SCc3ccccc3Cl)N2C1=O)N1CCN(c2ccccc2)CC1` (stereo not drawn), the survival is 49% (active).
In the case of `CCOC(=O)c1ccc(NS(=O)(=O)c2ccc3c(c2)CCN3C(=O)CC)cc1`, the survival is 79% (inactive).
In the case of `CCC(C)NC(=O)CSc1nc(-c2ccc(F)cc2)cc(C(F)(F)F)n1` (stereo not drawn), the survival is 86% (inactive).
For the molecule `COC(=O)c1ccccc1NC(=O)c1ccc2c(Cl)c3c(nc2c1)CCCC3`, the survival was 80% (inactive).
Turning to `Cc1ccccc1-c1nc2scc(CCNC(=O)C(=O)Nc3ccc(F)cc3F)n2n1`, the survival is -2% (active).
`C/C(Cc1ccccc1)=N\NC(=O)c1cc(C(C)(C)C)[nH]n1`: the survival was 101% (inactive).
Regarding `COc1ccc(-c2nn3c(-c4ccc(OC)cc4)nnc3c3ccccc23)cc1`, the survival is 102% (inactive).
With `Cc1ccccc1NC(=O)c1c(NC(=O)C(C)Oc2cccc(Cl)c2)sc2c1CCCC2` (stereo not drawn) the figure was 40% (active); with `CCC1CN(S(=O)(=O)c2cc(-c3cc(C)no3)ccc2OC)c2cc(Cl)ccc2O1` (stereo not drawn), 62% (inactive); with `CCCNC(=O)c1ccc2c(c1)ncn2-c1ccc(C)cc1C`, 75% (inactive).
`COc1ccccc1-c1cc(C(=O)Nc2c(C)nn(Cc3ccc(Cl)cc3)c2C)no1`: the survival is 29% (active).
As for `COc1ccc(C(=O)/C=C/c2cn(CC(O)CN3CCCCCC3)c3ccccc23)cc1OC` (stereo not drawn), the survival is 80% (inactive).
As to `Cn1c(SCC(N)=O)nnc1-c1ccc(S(=O)(=O)N2CCCC2)cc1`, the survival is 79% (inactive).
For the molecule `O=C(CN1C(=O)COc2ccc(Cl)cc21)Nc1ccc(F)cc1`, the survival is 67% (inactive).
In the case of `COc1cccc(C2CC(=O)Nc3c2c(=O)n(C)c2ncnn32)c1OC` (stereo not drawn), the survival is 166% (inactive).
`Cc1ccc(OCCCn2c(CCNC(=O)C3CCCCC3)nc3ccccc32)c(C)c1`: the survival was 64% (inactive).
With `COc1ccc(NC(=O)Cn2c(=O)oc3cc(S(=O)(=O)N4CCCCC4C)ccc32)cc1` (stereo not drawn) the figure was 47% (active); with `O=C(O)c1ccccc1SC1CC(=O)N(Cc2ccccc2)C1=O` (stereo not drawn), 81% (inactive); with `Cc1nc2c(C(=O)NC(C)c3ccccc3)cnn2c(C)c1Cc1ccccc1` (stereo not drawn), 72% (inactive).
`CCC(=O)N1c2ccccc2C(C)(c2ccccc2)CC1(C)C` (stereo not drawn): the survival was -8% (active).
With `Cc1ccccc1N1CCN(S(=O)(=O)c2ccccc2)CC1` the figure was 28% (active); with `O=C(NC12CC3CC(CC(C3)C1)C2)c1cncc(O)c1`, 90% (inactive).
On to `CCCN(CCC)C(=O)CSc1c2c(nc3ccc(Cl)cc13)CCCC2`, for which the survival is 38% (active).
Regarding `CS(=O)(=O)N1CCN(S(=O)(=O)c2ccccc2)CC1`, the survival was 104% (inactive).
`Cc1ccc(Nc2c(-c3ccncc3)nc3ccc(C)cn23)cc1`: the survival was 102% (inactive).
Then `CCN(CC)C(=O)c1sc2c(c1C)c(=O)n(-c1ccc(C)c(C)c1)c(=O)n2Cc1cc(=O)n2c(C)cccc2n1`, with 49% (inactive); and `Cc1nn(C(=O)c2ccccc2)c(C)c1Sc1ccc(Cl)cc1`, with 10% (active).
Turning to `CC(C)Cn1c(=O)c2ccccc2n2c(-c3ccc(Br)cc3)nnc12`, the survival is 94% (inactive).
With `CN1C(=O)SC(N(CC(N)=O)c2ccccc2)C1=O` (stereo not drawn) the figure was 61% (inactive).
`O=S(=O)(NCCS(=O)(=O)N1CCN(c2cccc(Cl)c2)CC1)c1ccc(F)cc1`: the survival was 83% (inactive).
As for `O=C(NCCc1ccc(F)cc1)C(=O)NCC(c1ccco1)S(=O)(=O)c1cccs1` (stereo not drawn), the survival was 66% (inactive).
Then `COc1ccc(CNC(=O)c2ccc3nc(CCc4ccccc4)oc3c2)cc1`, with 0% (active); and `Cc1ccc(S(=O)(=O)N(C)c2ccc3sc(C)nc3c2)cc1`, with 91% (inactive); and `Cc1cc(C)cc(NC(=O)C2CCN(S(=O)(=O)c3cccc(-c4noc(C)n4)c3)CC2)c1`, with -5% (active).
On to `O=CN1CCN(C(=O)c2ccc(F)cc2)CC1`, for which the survival is 78% (inactive).
Turning to `CCc1nn(Cc2c(C)cc(C)cc2C)c(=O)c2cc3cc(C)ccc3n12`, the survival was 88% (inactive).
With `CCc1ccc(-n2c(=O)c3cccnc3n2CC(=O)Nc2ccccc2C(F)(F)F)cc1` the figure was 71% (inactive); with `Nc1nnc(CCN2C(=O)CSC2=O)s1`, 95% (inactive).
`Cc1oc(C(=O)O)cc1CSC(C)C(=O)O` (stereo not drawn): the survival is 88% (inactive).
With `Brc1ccc(-c2csc(NN=C3CCCC3)n2)cc1` the figure was 102% (inactive); with `COc1ccc(C)cc1NC(=O)CN1C(=O)CCc2cc(S(=O)(=O)N3CCOCC3)ccc21`, 94% (inactive); with `Cc1ccc2nc(-c3ccc(F)cc3)c(NC(C)(C)CC(C)(C)C)n2c1`, 12% (active).
With `Cc1nc(N2CCOCC2)c2c(C(=O)N(C)Cc3ccccc3)c(C)oc2n1`, the survival was 118% (inactive).
As to `Cc1cc(C)cc(-n2c(SCC(=O)Nc3ccc4c(c3)OCCO4)nc3c([nH]c4ccccc43)c2=O)c1`, the survival is 126% (inactive).
Then `CCOc1ccc(CCNC(=O)NCc2noc3ccc(C)cc23)cc1`, with 74% (inactive); and `COc1ccc(-c2cc(C(F)(F)F)nc(SCC(=O)NCc3ccc(F)cc3)n2)cc1`, with 74% (inactive).
As to `CC1CCN(C(C(=O)O)c2ccccc2)CC1` (stereo not drawn), the survival was 98% (inactive).
Take `COc1ccc(CNC(=O)c2ccc(Cn3c(=O)c4cccn4c4cccnc43)cc2)cc1OC`: the survival was 67% (inactive).
As to `CCOC(=O)c1cnc(NCc2ccc(Cl)cc2)c2ccccc12`, the survival was 91% (inactive).
For the molecule `COc1ccc(N(C(=O)c2ccc(C)cc2)S(=O)(=O)c2ccc(Cl)cc2)cc1`, the survival is 76% (inactive).
On to `O=C(NCc1ccccc1)c1cc2ccc3cccnc3c2[nH]1`, for which the survival is 80% (inactive).
For the molecule `Cc1ccccc1CN1C(=O)c2ccccc2Sc2ccc(C(=O)NCCc3ccccc3)cc21`, the survival was 101% (inactive).
As for `O=C(Cc1ccccc1F)N1CCC(c2nc3c(nnn3Cc3ccc(F)cc3)c(=O)[nH]2)CC1`, the survival was 72% (inactive).
Turning to `CCCCn1c(=O)c2oc3ccccc3c2n(CC(=O)Nc2cccc(Cl)c2C)c1=O`, the survival is 52% (inactive).
Regarding `COc1ccc(CCCc2nnc(SCC(=O)Nc3ccc(F)cc3)o2)cc1C`, the survival was 89% (inactive).
With `CCOc1ccccc1NC(=O)c1c(NC(=O)c2cccc(C)c2)sc2c1CCC2` the figure was 74% (inactive).
On to `Cc1cccc(NC(=O)CSc2nnc3[nH]c(=O)cc(C)n23)c1C`, for which the survival is 75% (inactive).
Regarding `O=C(Nc1ccc2nc(SCCOc3ccccc3Cl)sc2c1)c1cccs1`, the survival is 49% (inactive).
Take `COc1ccc(-c2cc3c(=O)n(CC(=O)Nc4cc(C)ccc4C)ccn3n2)cc1`: the survival is 88% (inactive).
Then `CC(C)(C)C(=O)CSc1nc2ccsc2c(=O)n1Cc1ccccc1Cl`, with 77% (inactive).
